# The supplement of paper PMC8975748
# Where a name gives a salt, the structure may show the parent alone.
# System: Saccharomyces cerevisiae BY4741 SeMeCo community
# Assay: z-score of subpopulation abundance vs DMSO median, subpopulation auxotrophic for UM; higher = larger share of this subpopulation than in DMSO controls
# Conditions: 10 µM; 24 h; SM minimal medium; subpopulation (auxotrophy): UM
# Protocol: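 Fluorescent four-plasmid SeMeCo (self-establishing metabolically cooperating S. cerevisiae BY4741 community; plasmids pH-mRuby2, pL-mWasabi, pU-eCFP, pM-TagRFP657) was grown 24 h in minimal SM medium with each Selleck FDA-approved drug at 10 µM in 384-well plates. Cells were fixed and imaged by high-content confocal microscopy. For each auxotrophic subpopulation (and the prototroph), a z-score gives the deviation from the DMSO vehicle-control population median.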
row,SMILES,z-score of subpopulation abundance
1,O=c1[nH]c2ccccc2n1CCN1CCN(c2cccc(C(F)(F)F)c2)CC1 [Flibanserin],0.43
2,CC(=O)NO [Acetohydroxamic acid],-0.03
3,COc1ccc2[nH]c([S+]([O-])Cc3ncc(C)c(OC)c3C)nc2c1 (stereo not given) [Omeprazole],-0.94
4,COc1ccc(CCN(C)CCCC(C#N)(c2ccc(OC)c(OC)c2)C(C)C)cc1OC (stereo not given) [Verapamil HCl],0.03
5,COc1c(N2C[C@@H]3CCCN[C@@H]3C2)c(F)cc2c(=O)c(C(=O)O)cn(C3CC3)c12 [Moxifloxacin HCl],-0.68
6,NS(=O)(=O)Cc1noc2ccccc12 [Zonisamide],-0.04
7,Cc1onc(-c2ccccc2Cl)c1C(=O)N[C@@H]1C(=O)N2[C@@H]1SC(C)(C)[C@@H]2C(=O)O [Cloxacillin Sodium],1.46
8,C[C@]12CCC3=C4CCC(=O)C=C4CC[C@H]3[C@@H]1CC[C@@]2(O)CC#N [Dienogest],-0.39
9,COc1ccc(CN2CCN(C(c3ccc(F)cc3)c3ccc(F)cc3)CC2)c(OC)c1OC [Lomerizine 2HCl],-0.33
10,O=C1CN(/N=C/c2ccc([N+](=O)[O-])o2)C(=O)N1 [Nitrofurantoin],0.27
11,CCn1cc(C(=O)O)c(=O)c2cc(F)c(N3CCNC(C)C3)c(F)c21 (stereo not given) [Lomefloxacin HCl],0.51
12,CN[C@@H]1[C@@H](O)[C@@H](O[C@@H]2[C@@H](O)[C@H](O[C@H]3OC(CN)=CC[C@H]3N)[C@@H](N)C[C@H]2N)OC[C@]1(C)O [Sisomicin sulfate],0.74
13,O=C(O)c1cn(C2CC2)c2cc(N3CCNCC3)c(F)cc2c1=O [Ciprofloxacin hydrochloride hydrate],0.65
14,CC(C)(C)C(=O)OCOC(=O)[C@@H]1N2C(=O)[C@@H](/N=C/N3CCCCCC3)[C@H]2SC1(C)C [Pivmecillinam hydrochloride],-0.01
15,COC(=O)Nc1nc2cc(C(=O)c3ccccc3)ccc2[nH]1 [Mebendazole],1.89
16,O=C(c1ccccc1)c1ccc2n1CCC2C(=O)O (stereo not given) [Ketorolac],-1.16
17,c1cnc2cc3c(cc2n1)[C@@H]1CNC[C@H]3C1 [Varenicline Tartrate],-0.54
18,CCOC(=O)c1c(CSc2ccccc2)n(C)c2cc(Br)c(O)c(CN(C)C)c12 [Arbidol HCl],0.68
19,O=C(c1ccc(F)cc1)C1CCN(CCn2c(=O)[nH]c3ccccc3c2=O)CC1 [Ketanserin],-0.54
20,CNC1CCCN(c2c(F)cc3c(=O)c(C(=O)O)cn(C4CC4)c3c2OC)C1 (stereo not given) [Balofloxacin],0.59

row,SMILES,z-score of subpopulation abundance
1,O=C(c1ccc(OCCN2CCCCC2)cc1)c1c(-c2ccc(O)cc2)sc2cc(O)ccc12 [Raloxifene HCl],-0.85
2,CC(C)(C)CC(C)(C)c1ccc(OCCOCC[N+](C)(C)Cc2ccccc2)cc1 [Benzethonium Chloride],-0.2
3,C[C@]12CC[C@@H]3c4ccc(O)cc4C[C@@H](CCCCCCCCC[S+]([O-])CCCC(F)(F)C(F)(F)F)[C@H]3[C@@H]1CC[C@@H]2O (stereo not given in full) [Fulvestrant],0.53
4,O=C1C(N(CO)C(=O)NCO)N(CO)C(=O)N1CO (stereo not given) [Diazolidinyl urea],-0.82
5,CC1=Nc2ccc(Cl)cc2S(=O)(=O)N1 [Diazoxide],-0.03
6,COc1cnc(NS(=O)(=O)c2ccc(N)cc2)nc1 [Sulfameter],0.21
7,COc1ccc(Cc2cnc(N)nc2N)cc1OC [Diaveridine],-0.39
8,Cc1cccc(C#Cc2ccccc2)n1,-0.28
9,CNCC[C@H](Oc1cccc2ccccc12)c1cccs1 [Duloxetine HCl],0.1
10,C[C@@H](O)[C@H]1C(=O)N2C(C(=O)O)=C(S[C@@H]3CN[C@H](C(=O)Nc4cccc(C(=O)O)c4)C3)[C@H](C)[C@H]12 [Ertapenem sodium],0.16
11,CO[C@@]1(NC(=O)C(C(=O)O)c2ccc(O)cc2)C(=O)N2C(C(=O)O)=C(CSc3nnnn3C)CO[C@@H]21 (stereo not given in full) [Latamoxef sodium],-0.41
12,CCOc1cc(N)c(Cl)cc1C(=O)NCC1CN(Cc2ccc(F)cc2)CCO1 (stereo not given) [Mosapride],-0.47
13,C#C[C@]1(O)CC[C@H]2[C@@H]3CCC4=CC(=O)CC[C@@H]4[C@H]3C(=C)C[C@@]21CC [Etonogestrel],0.08
14,CC(=O)C1C(=O)C=C(C)OC1=O (stereo not given) [Sodium dehydroacetate],0.54
15,Cc1nnc(SCC2=C(C(=O)O)N3C(=O)[C@@H](NC(=O)Cn4cnnn4)[C@H]3SC2)s1 [Cefazolin Sodium],0.25
16,CC(=O)Oc1ccccc1C(=O)O [Aspirin],-0.21
17,O=C(Cn1cnnn1)N[C@@H]1C(=O)N2C(C(=O)O)=C(CSc3nncs3)CS[C@H]12 [Ceftezole sodium],0.35
18,Cc1ccccc1C(OCCN(C)C)c1ccccc1 (stereo not given) [Orphenadrine Citrate],0.14
19,CC[C@H]1OC(=O)[C@H](C)[C@@H](O[C@H]2C[C@@](C)(OC)[C@@H](O)[C@H](C)O2)[C@H](C)[C@@H](O[C@@H]2O[C@H](C)C[C@H](N(C)C)[C@H]2O)[C@](C)(O)C[C@@H](C)[C@@H]2N[C@@H](COCCOC)O[C@H]([C@H]2C)[C@]1(C)O [Dirithromycin],-0.05
20,CC1(C)S[C@@H]2[C@H](NC(=O)[C@H](N)c3ccc(O)cc3)C(=O)N2[C@H]1C(=O)O [Amoxicillin Sodium],-0.03
